Reference: PubChem BioAssay AID1159580 (chemical genetic matrix, 2015)
Several values for one entry are separate records, joined by “and”; a condition that tells them apart may be missing. Equal values may be shown once. About 2,000 (36%) of roughly 5,500 compounds were called active. Inconclusive results (about 18%) are left out. No stated cut-off is given here; in the data, active means normalized growth mostly below about 0.91 (no sharp cut-off); inconclusive means no clear call, values can overlap the other calls; inactive means mostly above about 0.92. The list shows a part of the results.

Test: chemical genetic growth profiling, strain panel (AID 1159580);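 further: tested at 20 µM; growth read once vehicle control cultures reached saturation at 30 °C; 1 = growth at the plate median or of vehicle wells; lower values mean less growth of the strain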
Details: S. cerevisiae deletion strains, growth OD

Measured: normalized growth

COc1cc2cc3c4cc(OC)c(OC)cc4cc[n+]3c(C)c2cc1OC
inactive: locus YAL021C, strain ccr4, hits give low values 1.05 | locus YAL026C, strain drs2, hits give low values 1.03 | locus YAL030W, strain snc1, hits give low values 1.01 | locus YBL061C, strain skt5, hits give low values 1.02 | locus YBR009C, strain hhf1, hits give low values 1.01 | locus YBR021W, strain FUR4, hits give low values 1 | locus YBR023C, strain chs3, hits give low values 1.01 | locus YBR171W, strain sec66, hits give low values 1.03 | locus YBR229C, strain ROT2, hits give low values 1.01 | locus YBR231C, strain swc5, hits give low values 1 | locus YBR279W, strain paf1, hits give low values 1.01 | locus YCL011C, strain gbp2, hits give low values 1.01 | locus YCL016C, strain dcc1, hits give low values 0.997 | locus YCL029C, strain bik1, hits give low values 1.01 | locus YCL061C, strain MRC1, hits give low values 1.01 | locus YCL069W, strain vba3, hits give low values 1.01 | locus YCR088W, strain abp1, hits give low values 1.01 | locus YDL005C, strain med2, hits give low values 1.02 | locus YDL035C, strain GPR1, hits give low values 0.998 | locus YDL040C, strain nat1, hits give low values 0.992 | locus YDL074C, strain BRE1, hits give low values 0.996 | locus YDL101C, strain DUN1, hits give low values 1.01 | locus YDL134C, strain PPH21, hits give low values 0.982 | locus YDL185W, strain tfp1, hits give low values 1.02 | locus YDL192W, strain arf1, hits give low values 1 | locus YDR001C, strain nth1, hits give low values 1.01 | locus YDR069C, strain doa4, hits give low values 1.02 | locus YDR101C, strain arx1, hits give low values 1.01 | locus YDR137W, strain rgp1, hits give low values 1.06 | locus YDR159W, strain sac3, hits give low values 1 | locus YDR162C, strain NBP2, hits give low values 0.999 | locus YDR195W, strain ref2 0.97 | locus YDR297W, strain sur2, hits give low values 1.01 | locus YDR318W, strain mcm21, hits give low values 0.987 | locus YDR334W, strain swr1, hits give low values 1.02 | locus YDR335W, strain msn5, hits give low values 1.01 | locus YDR388W, hits give low values 1 | locus YDR392W, strain spt3, hits give low values 0.848 | locus YDR502C, strain sam2, hits give low values 0.987 | locus YEL003W, strain gim4, hits give low values 1.01 | locus YEL037C, strain rad23, hits give low values 1.01 | locus YEL061C, strain CIN8 (second series), hits give low values 1.01 | locus YEL061C, strain CIN8, hits give low values 1.01 | locus YER015W, strain faa2, hits give low values 1.01 | locus YER016W, strain bim1, hits give low values 1 | locus YER110C, hits give low values 1.02 | locus YER111C, strain swi4, hits give low values 1.03 | locus YER155C, strain BEM2 (second series), hits give low values 0.97 | locus YER155C, strain BEM2, hits give low values 1.01 | locus YER167W, strain BCK2, hits give low values 1 | locus YFR010W, strain ubp6, hits give low values 1.03 | locus YGL078C, strain dbp3, hits give low values 0.997 | locus YGL086W, strain mad1, hits give low values 1.03 | locus YGL167C, strain pmr1, hits give low values 1.01 | locus YGL173C, strain kem1, hits give low values 1.03 | locus YGL227W, strain vid30, hits give low values 1.01 | locus YGL240W, strain doc1, hits give low values 0.999 | locus YGL248W, strain PDE1, hits give low values 0.997 | locus YGL253W, strain hxk2, hits give low values 1.03 | locus YGR135W, strain pre9, hits give low values 0.988 | locus YGR229C, strain SMI1, hits give low values 1.01 | locus YGR252W, strain gcn5, hits give low values 0.904 | locus YHR013C, strain ard1, hits give low values 1.01 | locus YHR027C, strain rpn1, hits give low values 1.04 | locus YHR030C, strain SLT2, hits give low values 1.01 and 0.988 | locus YHR079C, strain IRE1 (second series), hits give low values 1.02 | locus YHR079C, strain IRE1, hits give low values 1 | locus YHR094C, strain hxt1, hits give low values 1.01 | locus YHR129C, strain ARP1, hits give low values 1 | locus YHR142W, strain chs7, hits give low values 1.01 | locus YHR200W, strain rpn10, hits give low values 0.994 | locus YIL066C, strain RNR3, hits give low values 1.01 | locus YIL073C, strain SPO22, hits give low values 1.01 | locus YIL125W, strain kgd1, hits give low values 1.01 | locus YIR030C, strain dcg1, hits give low values 1 | locus YJL092W, strain hpr5, hits give low values 1.01 | locus YJL095W, strain BCK1 (second series), hits give low values 1.01 | locus YJL095W, strain BCK1, hits give low values 1.01 and 0.99 | locus YJL115W, strain asf1, hits give low values 1.01 | locus YJL129C, strain trk1, hits give low values 1.02 | locus YJL134W, strain LCB3, hits give low values 1.01 | locus YJL154C, strain vps35, hits give low values 1.01 | locus YJL164C, strain tpk1, hits give low values 0.984 | locus YJL166W, strain qcr8, hits give low values 1.02 | locus YJL168C, strain set2, hits give low values 1.01 | locus YJL187C, strain SWE1 (second series), hits give low values 0.991 | locus YJL187C, strain SWE1, hits give low values 1.01
